This is a sample that favours compounds with a hit; in the whole collection about 19% have one here.
TDP1 cell CPT: DT40-hTDP1 cell growth loss with CPT | chicken DT40 Tdp1-/-;hTDP1 cells + 20 nM CPT, ATP luminescence, 48 h | Potency, µM (doses to about 46.2 µM), actives largely listed as inhibitors | 420,000 compounds, 12% hits | AID 686979; also: nearly all actives have a fitted effect of over 55% in size
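Cell growth measured by CellTiter-Glo luminescence after a minimum 48 h, 37 C compound exposure with 20 nM CPT in Tdp1-knockout DT40 cells stably expressing hTDP1, seeded 400/well; qHTS titration format.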
TDP1 cell noCPT: qHTS for Inhibitors of human tyrosyl-DNA phosphodiesterase 1 (TDP1): qHTS in cells in absence of CPT; DT40 Tdp1-/- hTDP1 cells, no CPT, ATP luminescence, 48 h; Potency, µM (doses to about 46.2 µM), usual class: inhibitors; 420,000 compounds, 15% hits; also: nearly all actives have a fitted effect of over 55% in size
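No-CPT arm: Tdp1-/-;hTDP1 DT40 cells (400/well) plus compounds, incubated ≥48 hr at 37 °C. Readout CellTiter-Glo luminescence.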
HT1080 IDH1KD tx: kills HT-1080 cells with IDH1 knockdown; HT-1080 IDH1 knockdown viability, ATP luminescence, 48 h; Potency, µM (doses to about 46.1 µM), actives largely listed as cytotoxic; 360,000 compounds, 2% hits; AID 686971
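Using the IDH1-knockdown HT-1080 line run in the same batch and compound series as the NT line, viability after 48 h at 37 °C was determined by CellTiter-Glo luminescence and expressed as % activity.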
ELG1 repair inh: blocks ELG1-dependent DNA repair in HEK293T cells. HEK293T ELG1-luciferase reporter, luminescence, 16 h; DNA damage induced by 5-fluorouridine. Potency, µM (titrated, usually from 46.1 µM), most hits filed as inhibitors. 330,000 compounds, 2.3% hits. AID 504467; also: nearly all actives have a fitted effect of over 55% in size
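Overnight (16 hr) co-exposure of 2,000 cells/well to 5-fluorouridine and compound at 37 °C preceded detection. Luciferase was quantified via ONE-Glo luminescence; loss of signal denotes inhibition.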
IL1B secr inh: inhibitors of inflammasome signaling (IL-1 beta secretion). THP-1 LPS/ATP IL-1B secretion, AlphaLISA, 16 h; active compounds read low. activity change, % at 57.5 µM. 360,000 compounds, 4.7% hits. AID 743279; in the data active = activity change below about -50%; inconclusive = mostly about -30% to -49%
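THP-1 cells pretreated 1 hr with compounds (up to 57.5 uM final), then stimulated with LPS (250 ng/mL final) plus ATP (1.25 mM final); secreted IL-1B measured by AlphaLISA after 16 hr, decreased signal indicating inhibition.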
HT1080-NT tox: kills 2HG-producing HT-1080-NT fibrosarcoma cells. Potency, µM (titrated, usually from 46.1 µM), actives largely listed as cytotoxic. HT-1080-NT fibrosarcoma viability, CellTiter-Glo ATP luminescence, 48 h. AID 686970. 360,000 compounds, 1.6% hits;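 also: NT is the 2HG producing partner of a matched IDH1 knockdown line; nearly all actives have a fitted effect of over 55% in size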
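Read-out is CellTiter-Glo luminescence after 10 minutes at room temperature, following 48 hours' compound treatment of HT-1080-NT cells (750 cells/well, RPMI, 5% FBS, 37 degrees C).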
Hits are given with their value; [ ] = another dose, or the depositor's remark. Unless noted, calls follow the shape of the dose curve; as a rule, active = well fitted curve in the direction sought with a large enough effect; inconclusive = small, poorly fitted or top-dose-only effect, or another doubt; inactive = no such curve, though single readings can be large; an effect the other way counts as inactive or inconclusive.

What do the screens show for `CN=C1S/C(=C\c2cc(C)n(-c3ccccc3F)c2C)C(=O)N1C`?
TDP1 cell CPT: 15µM; TDP1 cell noCPT: 23µM; HT1080 IDH1KD tx: inactive; ELG1 repair inh: inconclusive; IL1B secr inh: inactive; HT1080-NT tox: inactive

Results for OC1(c2cccs2)CN(c2ccc(Br)cc2)C2=[N+]1CCCS2 (centres undefined) ?
TDP1 cell CPT: inconclusive; TDP1 cell noCPT: 15µM; HT1080 IDH1KD tx: inconclusive; ELG1 repair inh: inconclusive; IL1B secr inh: inconclusive; HT1080-NT tox: inconclusive

How did C[C@H](CO)N1C[C@H](C)[C@@H](CN(C)Cc2ccc(-c3ccccc3)cc2)Oc2c(NC(=O)Cc3ccccc3)cccc2C1=O do in these assays?
TDP1 cell CPT: inconclusive; TDP1 cell noCPT: 23µM; HT1080 IDH1KD tx: inactive; ELG1 repair inh: inconclusive; IL1B secr inh: inactive; HT1080-NT tox: inactive

What do the screens show for `C[C@@H]1CN([C@@H](C)CO)C(=O)c2cccc(NS(=O)(=O)c3cccs3)c2O[C@H]1CN(C)Cc1ccc(C(F)(F)F)cc1`?
TDP1 cell CPT: 16µM; TDP1 cell noCPT: inconclusive; HT1080 IDH1KD tx: inactive; ELG1 repair inh: inactive; IL1B secr inh: inactive; HT1080-NT tox: inactive

What do the screens show for `Cc1ccc(Cl)cc1NC(=O)C1CCN(c2nnc(C)c3c(C)n(-c4ccccc4)nc23)CC1`?
TDP1 cell CPT: 8.2µM; TDP1 cell noCPT: 10.3µM

What do the screens show for `Nc1nc(OCc2ccccc2)c2[nH]cnc2n1`?
TDP1 cell CPT: inactive; TDP1 cell noCPT: inactive; HT1080 IDH1KD tx: inactive; IL1B secr inh: inactive; HT1080-NT tox: inactive

What do the screens show for `COc1ccc(CN2CCSCC2)c(C)c1C`?
TDP1 cell CPT: inactive; TDP1 cell noCPT: inactive; HT1080 IDH1KD tx: inactive; ELG1 repair inh: inactive; IL1B secr inh: inactive; HT1080-NT tox: inactive

What do the screens show for `COc1ccc(-c2nn3c(-c4ccc(F)cc4)nnc3s2)cc1`?
TDP1 cell CPT: inactive; TDP1 cell noCPT: inconclusive; HT1080 IDH1KD tx: inactive; ELG1 repair inh: inactive; IL1B secr inh: inconclusive; HT1080-NT tox: inactive

How did CC(=O)N1CCN(S(=O)(=O)c2cccc(C(=O)NC3CCCC(C)C3C)c2)CC1 (centres undefined) do in these assays?
TDP1 cell CPT: inactive; TDP1 cell noCPT: inconclusive; HT1080 IDH1KD tx: inactive; IL1B secr inh: inactive; HT1080-NT tox: inactive

Results for CCOC(=O)c1ccc(NC(=O)NCc2cccnc2)cc1 ?
TDP1 cell CPT: inactive; TDP1 cell noCPT: inconclusive; HT1080 IDH1KD tx: inconclusive; ELG1 repair inh: inactive; IL1B secr inh: inactive; HT1080-NT tox: inactive

Results for CCNC(=O)C1(C)CCCN(C(=O)c2cccc(C)c2C)C1 (centres undefined) ?
TDP1 cell CPT: inactive; TDP1 cell noCPT: inactive; HT1080 IDH1KD tx: inactive; IL1B secr inh: inactive; HT1080-NT tox: inactive

What do the screens show for `CSc1ccc(NC(=O)NCc2ccccc2)cc1`?
TDP1 cell CPT: inactive; TDP1 cell noCPT: inactive; HT1080 IDH1KD tx: inactive; ELG1 repair inh: inconclusive; IL1B secr inh: inactive; HT1080-NT tox: inactive

Results for Cc1ccc(NC(=O)COC(=O)CN2C(=O)c3ccccc3C2=O)cc1 ?
TDP1 cell CPT: inactive; TDP1 cell noCPT: inactive; HT1080 IDH1KD tx: inactive; ELG1 repair inh: inactive; IL1B secr inh: inactive; HT1080-NT tox: inactive[9.24 µM]

What do the screens show for `CN(C)CCCNC(=O)C(=O)Nc1ccc2c(c1)N(S(=O)(=O)c1cccs1)CCC2`?
TDP1 cell CPT: inconclusive; TDP1 cell noCPT: inconclusive; HT1080 IDH1KD tx: inactive; ELG1 repair inh: inactive; IL1B secr inh: inactive; HT1080-NT tox: inactive

What do the screens show for `CCN(CC)CCn1c2c(c(SCC(=O)Nc3nc(C)cs3)nc1=O)CCC2`?
TDP1 cell CPT: inactive; TDP1 cell noCPT: inactive; HT1080 IDH1KD tx: inactive; ELG1 repair inh: inactive; IL1B secr inh: -69; HT1080-NT tox: inactive

Results for O=C(NCc1ccccc1)C(c1ccc(F)cc1)N(C(=O)c1csnn1)C1CC1 (centres undefined) ?
TDP1 cell CPT: inactive; TDP1 cell noCPT: inactive; HT1080 IDH1KD tx: inactive; ELG1 repair inh: inactive; IL1B secr inh: inactive; HT1080-NT tox: inactive

Bioassay records (PubChem BioAssay)
